HT1080 IDH1KD tx: qHTS for induction of synthetic lethality in tumor cells producing 2HG: qHTS for the HT-1080-IDH1KD cell line; HT-1080 IDH1 knockdown viability, ATP luminescence, 48 h; 2% of 360,000 active; AID 686971, 2013; Potency, µM (top dose mostly 46.1 µM), without a hit: top-dose activity, negative = toxicity, most hits filed as cytotoxic;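 also: potency is read from the fitted curve at half-maximal effect; 0% = DMSO wells and -100% = cell-free medium wells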
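Knockdown cells (IDH1KD HT-1080) received compounds 2 h after plating at 750 cells/well and were kept 48 h at 37 °C in 5% FBS RPMI. A CellTiter-Glo luminescence read gave % activity for curve fitting.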
TDP1 cell noCPT: qHTS for Inhibitors of human tyrosyl-DNA phosphodiesterase 1 (TDP1): qHTS in cells in absence of CPT. DT40 Tdp1-/- hTDP1 cells, no CPT, ATP luminescence, 48 h. 15% of 420,000 active. Potency, µM (highest dose often 46.2 µM), for inactives: at the top dose activity change, negative = growth inhibition, actives largely listed as inhibitors; also: potency is read from the fitted curve at half-maximal effect; nearly all actives have a fitted effect of over 55% in size
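Growth kinetics read by CellTiter-Glo luminescence after ≥48 hr at 37 °C. Cells: DT40 Tdp1-/- stably carrying human TDP1, 400 per well, compound exposure in the absence of CPT (DMSO vehicle).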
IL-1B inflam inh: qHTS for Inhibitors of Inflammasome Signaling: IL-1-beta AlphaLISA Primary Screen; THP-1 LPS/ATP IL-1B secretion, AlphaLISA, 16 h; stronger effect = lower value; activity change, % at 57.5 µM; 4.7% of 360,000 active; AID 743279, 2014; in the data active = activity change below about -50%; inconclusive = mostly about -30% to -49%
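Secreted IL-1B measured by AlphaLISA bead assay after 16 h compound exposure of THP-1 cells; compounds (final up to 57.5 uM) added 1 h before LPS (250 ng/mL) and ATP (1.25 mM) stimulation; lower signal means less secretion.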
TDP1 cell CPT: qHTS for Inhibitors of human tyrosyl-DNA phosphodiesterase 1 (TDP1): qHTS in cells in presence of CPT. chicken DT40 Tdp1-/-;hTDP1 cells + 20 nM CPT, ATP luminescence, 48 h. Potency, µM (highest dose often 46.2 µM), for the others: at the top dose activity change, negative = growth inhibition, most hits filed as inhibitors. 12% of 420,000 active. AID 686979, 2013; also: potency is read from the fitted curve at half-maximal effect; nearly all actives have a fitted effect of over 55% in size
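Cell growth measured by CellTiter-Glo luminescence after a minimum 48 h, 37 C compound exposure with 20 nM CPT in Tdp1-knockout DT40 cells stably expressing hTDP1, seeded 400/well; qHTS titration format.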
HT1080NT lethal: qHTS for induction of synthetic lethality in tumor cells producing 2HG: qHTS for the HT-1080-NT fibrosarcoma cell line; HT-1080-NT fibrosarcoma viability, CellTiter-Glo ATP luminescence, 48 h; Potency, µM (titrated, usually from 46.1 µM), for the others: at the highest dose activity, negative = less viability, most hits filed as cytotoxic; 1.6% of 360,000 active; AID 686970, 2013;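 also: NT is the 2HG producing partner of a matched IDH1 knockdown line; potency is read from the fitted curve at half-maximal effect; 0% = DMSO-treated cells and -100% = media-only wells without cells; nearly all actives have a fitted effect of over 55% in size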
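HT-1080-NT fibrosarcoma cells (2HG-overproducing), 750 cells/well in RPMI with 5% FBS, dosed after 2 h and incubated 48 h at 37C. CellTiter-Glo luminescence normalized to DMSO and no-cell wells; concentration-response curves fitted and classed.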
Active calls of the source: *; ? = inconclusive; . = no result given; ! = repeats disagree. Compounds with a hit are over-represented: about 19% of the library has one in this group of screens. Unless noted, calls follow the shape of the dose curve; as a rule, active = well fitted curve in the direction sought with a large enough effect; inconclusive = small, poorly fitted or top-dose-only effect, or another doubt; inactive = no such curve, though single readings can be large; an effect the other way counts as inactive or inconclusive. Unless noted, % is scaled to controls: 0 for no effect and ±100 for the full control effect.

SMILES	HT1080 IDH1KD tx	TDP1 cell noCPT	IL-1B inflam inh	TDP1 cell CPT	HT1080NT lethal
CC(O)[C@H]1CC[C@H]2[C@@H]3CC[C@H]4C[C@H](O)CC[C@]4(C)[C@H]3[C@H](O)C[C@]12C (some centres undefined)	9.5%	-13.2%	-1.3	-34.4%	5.2%
CCNC(=O)CSc1nc2ccccc2c(=O)n1-c1cc(OC)ccc1OC	-6.7%	-10.7%	-1.0	-11.2%	-4.0%
CCn1nnc2cc(C(=O)Nc3ccc(OC)cc3)ccc21	.	-10.0%	.	-18.6%	.
Cc1ccc2nc(NC(=O)CSc3nncc(=O)n3N)sc2c1	8.2%	16.4µM*	1.7	?	-2.9%
O=C1c2[nH]nc(-c3ccccc3O)c2C(c2ccc(F)cc2)N1CC1CCCO1 (centres undefined)	-7.4%	?	-5.7	?	-1.7%
Cc1ccc(C)c(NC(=O)CSc2nccn2Cc2ccco2)c1	9.4%	10.2%	18.1	-26.4%	16.4%
COc1ccc(O)c(C(=O)c2cnc3nc4ccccc4n3c2)c1	-9.6%	20.6µM*	3.0	14.6µM*	-2.4%
S=C(N/N=C/c1ccccc1Cl)Nc1cccc(Cl)c1Cl	?	10.3µM*	24.2	?	?
CN(CC(=O)Nc1ccccc1Br)CC(=O)NC(c1ccccc1)c1ccccc1	-5.2%	?	-50.7*	?	-10.9%
COc1ccc(NS(=O)(=O)c2ccc3c(c2)N(C(C)=O)CCO3)c(OC)c1	-14.0%	?	5.6	?	-13.2%
Cc1ccc(S(=O)(=O)Nc2cc(C)cn(Cc3ccccc3)c2=O)cc1	-12.2%	16.4µM*	9.2	20.6µM*	-18.8%
CN[C@H]1CC[C@@H](c2ccc(Cl)c(Cl)c2)c2ccccc21	.	15µM*	-21.4	15µM*!	7.31µM*
COc1ccc(S(=O)(=O)N2CCN(C(=O)COc3ccc(C)c(C)c3)CC2)cc1OC	2.1%	-29.3%	-4.8	?	-2.9%
CN(C(=O)c1ccc2c(=O)n3c(nc2c1)CCCCC3)c1ccccc1F	1.8%	6.1%	27.6	-15.3%	7.5%
N#Cc1cc(-c2ccccc2)nc(Oc2ccccc2)n1	3.2%	18.4µM*	?	?	-9.5%
CCCCCCOC(=O)Cc1c(C)nc(-c2ccccc2)[nH]c1=O	8.2%	-12.9%	12.2	?	13.6%
CCCCCCn1c(=O)n2n(c1=O)[C@@H]1CN(S(=O)(=O)c3ccc(C)cc3)C[C@]1(O)[C@@H](OC(=O)NC1CC1)C2	4.9%	16.4µM*	3.8	?	-0.2%
COc1ccc(C(C(=O)NC(C)(C)C)N(C(=O)CCC(=O)Nc2cc(C)on2)c2cccc(C)c2C)cc1 (centres undefined)	24.0%	?	2.1	-3.1%	22.7%
COc1cc2c(cc1OC)C(COc1ccccc1OC)N(C(=O)C(C)(C)C)CC2 (centres undefined)	-3.8%	?	-9.0	?	0.1%
Cc1ccc(S(=O)(=O)NN=C(c2ccccc2)c2cccs2)cc1	-13.3%	11.6µM*	-12.3	-19.2%	-15.8%
CCNC(=O)c1cc2c(c(-c3cccc(-c4cccc(C(=O)N(C)C)c4)c3)n1)[C@@H](CCO)N(S(=O)C(C)(C)C)C2 (some centres undefined)	5.3%	20.6µM*	-22.6	?	6.6%
COc1ccc(OC)c(NS(=O)(=O)c2ccc(SC)cc2)c1	?	16.4µM*	36.0	9.2µM*	?
CCOC(=O)c1cc2sc(C)cc2n1CC(=O)NCCc1ccccc1	-5.2%	-27.9%	-23.4	?	-28.9%
Cc1ccc(N(CC(=O)NCc2ccc3c(c2)OCO3)C(=O)CCC(=O)Nc2ccccn2)cc1	-3.6%	?	0.0	-17.1%	-8.3%
Cc1oc(-c2ccccc2)cc1C(=O)Nc1ccc(N(C)C)cc1	-0.7%	?	-20.6	?	1.2%
SMILES	HT1080 IDH1KD tx	TDP1 cell noCPT	IL-1B inflam inh	TDP1 cell CPT	HT1080NT lethal
Cc1ccc2[nH]c(=O)c(CN(c3cccc(C)c3C)S(=O)(=O)c3ccccc3)cc2c1	?	5.8µM*	4.7	16.4µM*	22.4%
Fc1ccccc1-c1csc(=Nc2cccnc2)n1CC1CCCO1 (centres undefined)	-23.4%	?	-66.5*	?	-20.9%
Cc1ccccc1NC(=O)c1ccc(CN2CCC(Cc3ccccc3)CC2)cc1	?	20.6µM*	-82.8*	?	23.1µM*
CCOC(=O)C1CCCN(C(=O)c2cc3cc(F)ccc3[nH]2)C1 (centres undefined)	2.9%	?	29.0	?	-4.1%
CC(C)CCc1noc(CN(C)CCC2CCOCC2)n1	6.2%	-8.3%	22.1	0.3%	21.9%
COc1cc2c(cc1NC(=S)Nc1cccc(C(F)(F)F)c1)oc1ccccc12	?	29.1µM*	-4.2	23.1µM*	?
CCOc1ccc(S(=O)(=O)N2CCOCC2)cc1NC(=O)CSCc1c(C)noc1C	0.7%	-20.3%	-15.0	-11.8%	7.0%
C/C(=N\N(c1ccccc1)c1ccccc1)c1ccc(O)cc1	?	-11.0%	-63.2*	4.7%	?
CCOC(=O)C1=C(N)N2C(=O)CSC2=C(C(=O)OC)C1	14.4%	?	9.2	-6.3%	21.9%
CCc1ccc(CN(C)C(=O)CCc2nc3ccccc3n(-c3ccc(OC)cc3)c2=O)cc1	14.6µM*	20.6µM*	-56.4*	16.4µM*	-12.5%
CCOc1ccc2nc(NC(=O)C3CSC4(C)CCC(=O)N34)sc2c1 (centres undefined)	-3.5%	?	-15.4	?	2.1%
CC(C)(C)OC(=O)C[C@@H]1C/C=C\C[C@H](CC(=O)N[C@H](CO)Cc2ccccc2)C(=O)N[C@H](Cc2ccccc2)COC1=O	-4.7%	13µM*	12.1	-46.8%	2.1%
COc1ccc(/C=C2\SC(=S)N(CC(=O)NC3CCS(=O)(=O)C3)C2=O)cc1 (centres undefined)	-1.6%	5.6%	25.7	-4.5%	-0.6%
O=C(C[n+]1cc(-c2ccc(F)cc2)n2c1CCC2)Nc1nc(-c2ccc(F)cc2)cs1	5.7%	?	-11.7	?	4.5%
CN1CCN(C(=O)C2=C[C@H](c3ccc(C(F)(F)F)cc3)C[C@H](OCc3ccc(CO)cc3)O2)CC1	-0.2%	?	-12.7	23.1µM*	-4.0%

Assay outcomes as filed in PubChem.
